Experimental data published in ChEMBL document CHEMBL4513216, “Probing the Open Global Health Chemical Diversity Library for Multistage-Active Starting Points for Next-Generation Antimalarials” (ACS Infect Dis, 2020).
In all, about 69,000 compounds went through this assay and about 8,600 (12%) showed an effect of 50% or more. This excerpt belongs to a sample that is enriched for strong results.

System: Plasmodium berghei
Test: Screen against P. berghei liver stage (PbLuc), transformed with Luciferase, at 10uM
Format: functional, HepG2
Conditions: tested at 10 uM

| SMILES | INHIBITION |
| --- | --- |
| Cc1cnc(C2(C)CCN(Cc3csc(C)n3)CC2)s1 | 6.32% |
| Cc1cc(NCC2CCN(c3ccccc3)C2)n2ncnc2n1 (stereo not drawn) | 78.9% |
| NC(=O)c1sc2ccccc2c1C1CCN(S(=O)(=O)N2CCOCC2)C1 (stereo not drawn) | -24.4% |
| COCCNC(=O)CCNc1cc(C)nc(-c2ccncc2)n1 | 24% |
| CCCc1noc(CCC(=O)N2CCCC2Cn2cc(C)cn2)n1 (stereo not drawn) | -13.5% |
| CC(C)n1ccnc1CN1CCOC(C)(C(=O)N2CCOCC2)C1 (stereo not drawn) | 38.2% |
| COc1cccc(CNCCNS(=O)(=O)Cc2ccccc2)c1 | 30.2% |
| Cc1n[nH]c(C)c1-c1cnc(C2CCN(S(C)(=O)=O)CC2)cn1 | 11.1% |
| Cc1nc(N2CCN(S(C)(=O)=O)CC2)cc(-n2cnc(C)c2C)n1 | 23.9% |
| CCc1nc(CN2CC(C(=O)OC)O[C@H](C)C2)cs1 (stereo partly drawn) | 30.3% |
| O=C(NCCNC1CCCC1)c1cccs1 | -0.902% |
| COc1ccc2[nH]c(=O)c(CN(C)C(C)c3ccccn3)cc2c1 (stereo not drawn) | -3.55% |
| O=C(c1ccoc1)N1CCCC2(CCC(=O)N2Cc2ccncc2)C1 (stereo not drawn) | 51.2% |
| Cc1nccn1CCC(=O)N1CCC2(CCC(=O)N(CC3CC3)C2)CC1 | 42.5% |
| CCCN(C)C(=O)c1cc(S(=O)(=O)NCC)ccc1C | 16.6% |
| Fc1ccc(CC2CCN(Cc3nccs3)CC2)cc1 | 38.7% |
| O=C(c1ccccn1)N1CCOC2(COCCN(Cc3cc[nH]n3)C2)C1 (stereo not drawn) | -95.7% |
| O=S(=O)(N1CCOCC1)N1CCCCC1CCn1cccn1 (stereo not drawn) | -84.5% |
| Cc1cc(OCc2cccc(F)c2)ccc1NC(=O)C(C)NC(N)=O (stereo not drawn) | 48.3% |
| CCOc1ccc(Cl)c(C(=O)N2CCCN(CC(N)=O)CC2)n1 | 47% |
| Cc1cc(C)c2[nH]c(C(=O)NCCN3CCNC3=O)c(C)c2c1 | -16.3% |
| CC(OCC1CC1)C(=O)Nc1cccc(C(=O)Nc2ccccn2)c1 (stereo not drawn) | 36.5% |
| Cc1c(C(=O)N2CCCSCC2)nnn1-c1ccccc1Cl | 26% |
| c1csc(CN2CCO[C@H]3[C@H](OCCN4CCCC4)CC[C@@H]32)n1 | 16.8% |
| CNC(=O)N1C[C@@H]2C[C@H](C(=O)NCc3cccnc3)[C@H](C1)O2 | 7.65% |
| CN1CCC2(C=C(C(=O)N3CCCC3)c3ccccc32)CC1 | 26.4% |
| Fc1ccc(-c2cnc(CN3CCn4c(nnc4C4CC4)C3)o2)cc1 | 21.8% |

| SMILES | INHIBITION |
| --- | --- |
| c1ccc2c(NCC3(N4CCOCC4)CCSC3)ncnc2c1 (stereo not drawn) | 94.5% |
| Cc1ccc(NCc2cnc3n2CCN(c2ncccn2)CC3)nn1 | 35.2% |
| CCOC(=O)C1(NC(=O)CCNc2cc(C)ccc2OC)CCCCC1 | -7.77% |
| c1ccc(-c2nc3c(c(NCc4nnc5n4CCC5)n2)CCNC3)cc1 | 39.4% |
| CCc1ccc(C2COCCN2C(=O)NCc2cccc(C#N)c2)o1 (stereo not drawn) | -92.8% |
| Cc1cc(NCc2cc3n(n2)CCCN(C(=O)C2CCC2)C3)nc(N)n1 | 80.2% |
| CCN(C)C[C@@H]1CN(C(=O)c2cc(-c3ccc(F)cc3)n[nH]2)C[C@@H]1CO | 43.9% |
| CN(Cc1ccc(F)c(F)c1)Cc1cc2c(cc1Br)OCCO2 | -30% |
| CC(C)CCC(=O)NCc1ccc(N2CCCCC2)cc1 | 15.5% |
| COCC(=O)Nc1cc(Br)cnc1OCC(F)(F)F | 26% |
| COc1cc(C)c(CN2CCc3nc4ccsc4c(=O)n3CC2)cc1C | 89.3% |
| Clc1ccc2c(c1)C=C(CNC1CCc3ncnn3C1)CO2 (stereo not drawn) | 51.8% |
| Cc1cc(N)cc(C2CN(Cc3cc[nH]n3)CCO2)n1 (stereo not drawn) | 0.301% |
| COCC(C)N(Cc1ccccc1OC)C(=O)c1cc(C)[nH]c(=O)c1 (stereo not drawn) | 29.4% |
| CCN(CC)c1ccc(NS(=O)(=O)c2cccnc2)cn1 | 77.5% |
| COCC1CN(C(=O)c2ccccn2)Cc2nccn2C1 (stereo not drawn) | 11.5% |
| CCc1cc(N[C@H](C(N)=O)C(C)C)n2nc(C)c(C)c2n1 | 16.3% |
| COc1ccccc1OC1CCN(C(=O)C2CCCN(C)C2)CC1 (stereo not drawn) | 62.8% |
| c1cc2cc[nH]c2c(CC2CN(Cc3cncs3)C2)n1 | -0.232% |
| Cc1cc(NCC2CCS(=O)(=O)C2)n2nc(C)cc2n1 (stereo not drawn) | 47% |
| COCC1CCN(C(=O)c2cn(Cc3ccccc3F)nn2)CC1 | 14.2% |
| CC(=O)NCC(=O)N1Cc2nccn2CC(CN2CCCC2)C1 (stereo not drawn) | 28.4% |
| c1cnc(N2CCCC(NCc3ccc(-n4ccnc4)cc3)C2)nc1 (stereo not drawn) | 60.4% |
| Cc1cnc(C(=O)N2Cc3ccccc3OC3(CCOCC3)C2)cn1 | -6.92% |
| CC(C)c1noc(CCNC(=O)NCC2Cc3ccccc3O2)n1 (stereo not drawn) | -34.8% |
| CC(C)C(=O)NCc1ccnc(Oc2ccc(F)cc2)c1 | 32.5% |
